An excerpt weighted towards active compounds, which were near 1.5% of everything screened.
mIDH1 inhibitor: inhibitors of human mutant IDH1 R132H. Potency, µM (top dose mostly 76.6 µM), for the others: at the highest dose activity change, negative = inhibition, usual class: inhibitors. O75874. IDH1-R132H enzyme, NADPH consumption, diaphorase/resazurin fluorescence. actives 0.093% (n = 390,000); note: potency is the fitted concentration of half-maximal effect; % is set by controls: 0 for no effect and ±100 for the full control effect; nearly all actives have a fitted effect of over 65% in size
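IDH1-R132H (0.5 ug/mL dispensed) in pH 7.5 Tris buffer was preincubated 30 min with compound, then given a substrate mix of 0.016 mM NADPH and 2 mM alpha-KG for 80 min at room temperature; remaining NADPH was read by diaphorase/resazurin fluorescence.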
TrxR1 inh: blocks rat thioredoxin reductase 1; Potency, µM (highest dose often 114 µM), for the others: top-dose activity change, negative = inhibition, actives largely listed as inhibitors; recombinant rTrxR1, NADPH fluorescence consumption, selenite substrate; O89049; AID 588453; actives 1% (n = 390,000); note: potency is the fitted concentration of half-maximal effect; % is set by controls: 0 for no effect and ±100 for the full control effect; nearly all actives have a fitted effect of over 65% in size
Target sequence (O89049 whole entry, looked up): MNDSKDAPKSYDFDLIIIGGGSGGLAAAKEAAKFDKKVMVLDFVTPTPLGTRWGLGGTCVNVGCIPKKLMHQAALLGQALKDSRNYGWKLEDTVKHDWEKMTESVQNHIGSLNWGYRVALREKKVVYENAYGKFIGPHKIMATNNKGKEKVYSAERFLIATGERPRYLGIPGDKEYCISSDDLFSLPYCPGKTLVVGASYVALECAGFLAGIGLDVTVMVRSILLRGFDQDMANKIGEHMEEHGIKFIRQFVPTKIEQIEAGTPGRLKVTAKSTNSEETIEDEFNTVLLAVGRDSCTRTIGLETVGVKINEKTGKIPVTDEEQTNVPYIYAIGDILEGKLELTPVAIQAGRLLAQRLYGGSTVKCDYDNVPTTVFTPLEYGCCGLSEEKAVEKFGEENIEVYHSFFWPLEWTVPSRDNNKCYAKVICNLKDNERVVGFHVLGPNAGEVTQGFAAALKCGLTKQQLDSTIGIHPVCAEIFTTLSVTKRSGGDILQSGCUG
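Rat TrxR1 (90 nM in the dispensed reagent) was pre-reduced with 400 uM NADPH for 5 min at room temperature, then incubated with compound for 15 min. After 400 uM selenite was added, NADPH fluorescence (Ex 340/Em 450 nm) was followed for 8 min.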
FBPA coupling cs: counter-screen for Giardia aldolase inhibitors: coupling enzyme system. activity change, negative = inhibition, % at 58.2 µM, hits read low. actives 0.67% (n = 290,000). AID 2472. coupling enzyme system counterscreen, AmpLite Red fluorescence; in the data active = activity change below about -30%; note: % is set by controls: 0 for no effect and ±100 for the full control effect
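Counterscreen lacking aldolase: glyceraldehyde-3-phosphate coupling-enzyme reagent preincubated 10 min at RT with compound (at 57.5 uM final), then substrate/coupling system with AmpLite Red added; fluorescence read at 525/598 nm after 20 min RT.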
TrxR1 substrate: rat thioredoxin reductase 1 substrate activity. O89049. purified TrxR1 substrate turnover, NADPH consumption readout. Potency, µM (highest dose often 114 µM), for inactives: at the highest dose activity change, negative = substrate turnover. actives 0.01% (n = 390,000). AID 588456; note: potency is the fitted concentration of half-maximal effect; % is set by controls: 0 for no effect and ±100 for the full control effect; nearly all actives have a fitted effect of over 50% in size
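Rat TrxR1, dispensed at 90 nM, was prereduced with 400 uM NADPH (final) for 5 min at ~22 deg C, then incubated with compound 15 min before 400 uM selenite. A first-read NADPH fluorescence drop versus no-compound background flagged substrates.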
Eya2 inh: inhibitors of human Eya2 phosphatase activity; recombinant Eya2, OMFP fluorescence dephosphorylation (OMFP is methylfluorescein phosphate); AID 488837; O00167; actives 0.006% (n = 330,000); Potency, µM (top dose mostly 76.9 µM), for inactives: at the highest dose activity, negative = inhibition, hits mostly inhibitors; note: potency is the fitted concentration of half-maximal effect; % is set by controls: 0 for no effect and ±100 for the full control effect
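Eya2 (0.2 uM) preincubated 10 min at ambient with compound, then OMFP substrate added at 50 uM; 10 min reaction in 50 mM HEPES pH 7.5, 50 mM NaCl, 5 uM MgCl2, 0.05% BSA, 1 mM DTT. Fluorescence read at Ex 485/Em 525 nm.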
IDH1 autofl: autofluorescence interference, mutant IDH1 hit counter-screen; shares compounds with mIDH1 inhibitor; Resorufin detection reagent fluorescence interference, cell-free; inhibition of signal, % at 51.2 µM; 750 tested, under 10 active;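 note: 0% = wells with normal resorufin and full inhibition = wells lacking resorufin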
WT IDH1 inh: selectivity of mutant IDH1 inhibitors: human wild-type IDH1 | actives 9% (n = 750) | shares compounds with mIDH1 inhibitor | WT IDH1 enzyme, NADPH diaphorase/resazurin fluorescence | Potency, µM (top dose mostly 115 µM), inactives show at the highest dose activity change, negative = inhibition, most hits filed as inhibitors | AID 623995;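 note: potency is the fitted concentration of half-maximal effect; 0% = full WT IDH1 enzyme control and full inhibition = no enzyme wells; nearly all actives have a fitted effect of over 55% in size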
IDH1 R132H conf: mutant IDH1 (human) inhibition, confirmed; shares compounds with mIDH1 inhibitor; IDH1 R132H enzyme, NADPH diaphorase/resazurin fluorescence; Potency, µM (series often up to 76.6 µM), for inactives: at the highest dose activity change, negative = inhibition, usual class: inhibitors; actives 83% (n = 750); AID 624002; note: potency is the fitted concentration of half-maximal effect; nearly all actives have a fitted effect of over 50% in size
The depositor's hits bear a star; ? = inconclusive; . = no result given; [ ] = remark or other dose. Unless noted, calls come from the whole dose curve; as a rule, active = well fitted curve in the direction sought with a large enough effect; inconclusive = small, poorly fitted or top-dose-only effect, or another doubt; inactive = no such curve, though single readings can be large; an effect the other way counts as inactive or inconclusive.

SMILES	mIDH1 inhibitor	TrxR1 inh	FBPA coupling cs	TrxR1 substrate	Eya2 inh	IDH1 autofl	WT IDH1 inh	IDH1 R132H conf
COc1ccc(Cl)cc1NC(=O)c1c(NCc2ccc(C)o2)sc2c1CCCCC2	8%	?	.	9%[57.1 µM]	.	.	.	.
CC(=O)OCCNc1cc(N2CCN(C)CC2)c2noc3c2c1C(=O)c1ccccc1-3	-2%	-32%	-26	-13%	-8%	.	.	.
CSC1=NC(=O)/C(=C\c2cccc3ccccc23)S1	58µM*	35%[57.1 µM]	-1	-11%	-19%	-5	71µM*	22µM*
CCOCCCN1C(=O)c2[nH]nc(-c3ccccc3O)c2C1c1ccc(CC)cc1 (centres undefined)	?	14%	.	-8%	.	-2	-7%	?
O=S(=O)(c1ccc(OC(F)(F)F)cc1)N1CCN(c2nc(-c3ccccc3)nc3ccccc23)CC1	.	10%	.	1%	.	.	.	.
Cc1ccc(N(C(=O)c2snc(C(N)=O)c2N)C(C(=O)NC2CCCC2)c2ccc(C)o2)cc1 (centres undefined)	?	-5%	0	13%	-6%	-1	3%	20µM*
O=C(c1ccncc1)N1N=C(c2ccc(Cl)cc2)CC1c1ccccc1O (centres undefined)	52µM*	2%	3	-3%	-8%	2	-2%	35µM*
O=c1c(C(c2ccc(Cl)cc2)c2c(O)nc3n(c2=O)CCCS3)c(O)nc2n1CCCS2	-5%	?	10	2%	-2%	.	.	.
O=c1[nH]cnc2c1cnn2Cc1ccccc1Cl	-3%	25%	-5	3%	?	.	.	.
CCC1C/C(=C\c2cccnc2)C(=O)/C(=C/c2cccnc2)C1 (centres undefined)	52µM*	?	-1	-5%	-16%	-16	-8%	32µM*
CCc1ccc(CNC(=O)c2ccc(CS(=O)(=O)Cc3ccccc3C)o2)cc1	-6%	17%[57.1 µM]	.	6%[57.1 µM]	.	.	.	.
Brc1ccc[n+](CCC2CCCCC2)c1	.	-8%	.	-3%	.	.	.	.
O=C(NCC1COc2ccccc2O1)c1c[nH]c2ccc(S(=O)(=O)N3CCOCC3)cc2c1=O (centres undefined)	?	24%	0	11%	-14%	-13	-21%	1%
Cc1ccc(S(=O)(=O)N2CCCN(c3nc(-c4cccs4)nc4ccccc34)CC2)cc1	.	19%	.	12%	.	.	.	.
CCc1ccc(C2c3c(-c4ccccc4O)n[nH]c3C(=O)N2Cc2ccncc2)cc1 (centres undefined)	35µM*	5%	.	-8%	.	-3	0%	28µM*
Cc1ccc(CNC(=O)c2cc3c(=O)n(C)c4ccccc4c3n2C)o1	-3%	?	3	6%	15%	.	.	.
CSCC[C@H](NC(=O)[C@H](CC(C)C)NC(=O)[C@@H]1CCCN1C(=O)[C@H](Cc1ccccc1)NC(=O)[C@H](Cc1ccccc1)NC(=O)[C@@H]1CCC(=O)N1)C(N)=O	.	.	-1	.	.	.	.	.
Clc1nc(NCC2CCCO2)c2[nH]cnc2n1 (centres undefined)	.	16%	.	-3%	.	.	.	.
Nc1nc(N)c2c(OCc3ccc(C(F)(F)F)cc3)cccc2n1	.	0%	.	20%	.	.	.	.
CC(=O)N1CCc2c(sc3c2c(=O)n(-c2ccc(C)cc2)c(=O)n3Cc2c(F)cccc2Cl)C1	?	5%	.	1%	.	3	35µM*	22µM*
O=C(NC1CCCC1)C(c1ccco1)N(C(=O)c1ccco1)c1ccccc1 (centres undefined)	?	-5%[57.1 µM]	4	-5%	15%	-1	3%	40µM*
C=C(C)Cc1c(C)c(C#N)c2nc3ccccc3n2c1N1CCCCC1	?	-7%	2	5%	15%	-2	-1%	14µM*
Cc1ccc(C(C(=O)NC2CCCCC2)N(C(=O)Cc2c[nH]c3ccccc23)c2ccccc2)o1 (centres undefined)	?	-3%	5	5%	-12%	-9	-12%	7.1µM*
CC(C)(C)c1ccc(C2NC(=O)c3n[nH]c(-c4cccs4)c32)cc1 (centres undefined)	?	-5%	.	0%	.	0	0%	40µM*
COc1cccc(C2CC(=O)N3CN(C4CCCCC4)CSC3=C2C#N)c1 (centres undefined)	17%	-8%	.	-4%	.	.	.	.
SMILES	mIDH1 inhibitor	TrxR1 inh	FBPA coupling cs	TrxR1 substrate	Eya2 inh	IDH1 autofl	WT IDH1 inh	IDH1 R132H conf
O=C(O)C1NCCN(C(=O)c2ccc3c(ccc4ccccc43)c2)C1C(=O)O (centres undefined)	.	.	0	.	.	.	.	.
COc1cc2nc(N3CCN(C)CC3)nc(NC(C)C)c2cc1OC	.	?	.	46%	.	.	.	.
COC(=O)C1=NOC2(C=C(Br)C(OC)=C(Br)C2=O)C1 (centres undefined)	.	.	2	.	.	.	.	.
O=C1c2[nH]nc(-c3ccc(F)cc3)c2C(c2ccccc2F)N1c1ccccc1 (centres undefined)	?	-5%	.	-4%	.	1	1%	?
CCn1c(=O)n(C2=C(CO)CN(CC3CCCCCCC3)CC2)c2ccccc21	.	.	2	.	.	.	.	.
Cc1ccc(NC(=O)COC(=O)c2ccccc2OCC(=O)Nc2ccc(Br)cc2)c(Br)c1	.	14%	.	9%	.	.	.	.
CC(=O)N1C(=O)C2(C(C#N)=C(N)Oc3c2c(C)nn3-c2ccccc2)c2ccccc21 (centres undefined)	11%	-2%	-27	-10%	-13%[15.4 µM]	.	.	.
CC(=O)N1CCc2c(sc3c2c(=O)n(CCc2ccccc2)c(=O)n3Cc2ccccc2C)C1	13µM*	23%	.	-4%	.	-11	1%	11µM*
CC(=O)Cc1cc(O)c2ccccc2c1OC(=O)c1ccccc1	0%	-2%[57.1 µM]	-20	-5%[57.1 µM]	4%	.	.	.
